Here are results for seven compounds from ChEMBL document CHEMBL1961873, “Compounds: GSK PKIS; Assays: Nanosyn kinase panel” (2012).

Test [1] concerns the target Tyrosine-protein kinase receptor UFO (Homo sapiens) (UniProt P30530). As to conditions: at 1 µM.
Test [2] concerns the target Tyrosine-protein kinase Blk (Homo sapiens) (UniProt P51451). As to conditions: at 0.1 µM.
For test [3] the target is unchanged. Conditions: at 1 µM.
Test [4] has as its target T1, Cytoplasmic tyrosine-protein kinase BMX (Homo sapiens) (UniProt P51813).
T1 sequence (whole entry): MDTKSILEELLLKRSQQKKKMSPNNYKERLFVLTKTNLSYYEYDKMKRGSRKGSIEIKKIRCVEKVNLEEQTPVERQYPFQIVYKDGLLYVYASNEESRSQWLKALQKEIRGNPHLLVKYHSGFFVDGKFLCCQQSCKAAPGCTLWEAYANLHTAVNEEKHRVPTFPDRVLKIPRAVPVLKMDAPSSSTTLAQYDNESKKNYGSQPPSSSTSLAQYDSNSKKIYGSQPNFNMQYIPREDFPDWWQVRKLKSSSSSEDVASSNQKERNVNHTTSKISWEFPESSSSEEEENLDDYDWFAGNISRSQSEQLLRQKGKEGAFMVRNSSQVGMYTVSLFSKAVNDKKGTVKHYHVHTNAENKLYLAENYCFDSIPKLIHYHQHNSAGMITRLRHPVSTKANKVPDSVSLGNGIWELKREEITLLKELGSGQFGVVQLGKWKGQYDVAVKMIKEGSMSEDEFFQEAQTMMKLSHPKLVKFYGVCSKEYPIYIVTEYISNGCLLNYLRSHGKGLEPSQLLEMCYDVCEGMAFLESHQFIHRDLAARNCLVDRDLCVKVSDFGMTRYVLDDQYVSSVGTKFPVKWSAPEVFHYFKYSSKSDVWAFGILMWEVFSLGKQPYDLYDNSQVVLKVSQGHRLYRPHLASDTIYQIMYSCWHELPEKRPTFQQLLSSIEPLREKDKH
Conditions: at 0.1 µM.

Test [5] deals with T1, Cytoplasmic tyrosine-protein kinase BMX (Homo sapiens). As to conditions: at 1 µM.
The target in test [6] is Protein-tyrosine kinase 6 (Homo sapiens) (UniProt Q13882). Conditions: at 0.1 µM.
Test [7] has the same target. As to conditions: at 1 µM.
Test [8] addresses Tyrosine-protein kinase BTK (Homo sapiens) (UniProt Q06187). Conditions: at 0.1 µM.
Test [9] has the same target. As to conditions: at 1 µM.
Test [10] concerns the target Tyrosine-protein kinase CSK (Homo sapiens) (UniProt P41240). As to conditions: at 0.1 µM.
Test [11] has the same target. Conditions: at 1 µM.
Test [12] addresses T2, Discoidin domain-containing receptor 2 (Homo sapiens) (UniProt Q16832).
T2 sequence (whole entry): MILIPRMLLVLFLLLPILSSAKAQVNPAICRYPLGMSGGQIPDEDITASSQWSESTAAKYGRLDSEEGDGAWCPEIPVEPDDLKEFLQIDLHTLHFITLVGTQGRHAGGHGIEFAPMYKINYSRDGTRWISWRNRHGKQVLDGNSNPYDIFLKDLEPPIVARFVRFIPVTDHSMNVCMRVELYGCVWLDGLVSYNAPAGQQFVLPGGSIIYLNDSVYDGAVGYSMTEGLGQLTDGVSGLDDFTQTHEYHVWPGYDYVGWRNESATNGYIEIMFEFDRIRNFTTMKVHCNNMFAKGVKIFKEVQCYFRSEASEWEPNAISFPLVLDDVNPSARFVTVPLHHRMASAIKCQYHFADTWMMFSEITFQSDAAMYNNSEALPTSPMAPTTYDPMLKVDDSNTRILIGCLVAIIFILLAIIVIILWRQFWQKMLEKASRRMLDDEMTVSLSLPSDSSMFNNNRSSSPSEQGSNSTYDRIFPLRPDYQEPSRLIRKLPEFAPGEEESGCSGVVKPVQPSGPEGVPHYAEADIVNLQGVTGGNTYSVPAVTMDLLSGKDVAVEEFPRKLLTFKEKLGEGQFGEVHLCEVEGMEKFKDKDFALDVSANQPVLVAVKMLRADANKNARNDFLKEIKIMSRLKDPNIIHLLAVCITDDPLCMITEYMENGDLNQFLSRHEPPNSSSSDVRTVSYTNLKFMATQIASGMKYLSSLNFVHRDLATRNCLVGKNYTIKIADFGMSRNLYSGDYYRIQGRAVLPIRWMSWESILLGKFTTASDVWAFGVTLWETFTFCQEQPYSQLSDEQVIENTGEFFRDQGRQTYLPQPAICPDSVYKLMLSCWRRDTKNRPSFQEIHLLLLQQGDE
As to conditions: at 0.1 µM.

Test [13] deals with T2, Discoidin domain-containing receptor 2 (Homo sapiens). As to conditions: at 1 µM.
Test [14] has as its target Epidermal growth factor receptor (Homo sapiens) (UniProt P00533). Conditions: at 0.1 µM.
For test [15] the target is unchanged. As to conditions: at 1 µM.
In test [16] the test system is Epidermal growth factor receptor (Homo sapiens), P00533 [L858R]. Conditions: at 0.1 µM.
The test system is the same in test [17]. As to conditions: at 1 µM.
Test [18] has as its system Epidermal growth factor receptor (Homo sapiens), P00533 [L861Q]. As to conditions: at 0.1 µM.
For test [19] the test system is unchanged. Conditions: at 1 µM.
For test [20], the system named is Epidermal growth factor receptor (Homo sapiens), P00533 [T790M]. Conditions: at 0.1 µM.

Broadly, the inhibition is the relative decrease from the control value, in per cent.

Sequence of Tyrosine-protein kinase Blk (Homo sapiens) (P51451 2-505 limits assumed): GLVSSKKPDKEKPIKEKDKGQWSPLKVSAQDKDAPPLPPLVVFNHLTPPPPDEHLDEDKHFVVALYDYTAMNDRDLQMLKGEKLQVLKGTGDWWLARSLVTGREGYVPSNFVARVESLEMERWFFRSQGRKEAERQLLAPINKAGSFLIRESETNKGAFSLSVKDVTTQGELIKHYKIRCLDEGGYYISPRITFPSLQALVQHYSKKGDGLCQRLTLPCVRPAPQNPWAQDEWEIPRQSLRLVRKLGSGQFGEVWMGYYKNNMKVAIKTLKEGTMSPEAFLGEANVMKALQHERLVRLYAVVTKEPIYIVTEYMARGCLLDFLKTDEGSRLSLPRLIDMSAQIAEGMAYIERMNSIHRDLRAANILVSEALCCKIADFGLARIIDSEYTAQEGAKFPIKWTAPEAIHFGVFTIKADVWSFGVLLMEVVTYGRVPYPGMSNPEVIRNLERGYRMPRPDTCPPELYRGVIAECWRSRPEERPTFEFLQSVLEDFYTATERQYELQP
Sequence of Epidermal growth factor receptor (Homo sapiens), P00533 [L858R] (P00533 whole entry L858R): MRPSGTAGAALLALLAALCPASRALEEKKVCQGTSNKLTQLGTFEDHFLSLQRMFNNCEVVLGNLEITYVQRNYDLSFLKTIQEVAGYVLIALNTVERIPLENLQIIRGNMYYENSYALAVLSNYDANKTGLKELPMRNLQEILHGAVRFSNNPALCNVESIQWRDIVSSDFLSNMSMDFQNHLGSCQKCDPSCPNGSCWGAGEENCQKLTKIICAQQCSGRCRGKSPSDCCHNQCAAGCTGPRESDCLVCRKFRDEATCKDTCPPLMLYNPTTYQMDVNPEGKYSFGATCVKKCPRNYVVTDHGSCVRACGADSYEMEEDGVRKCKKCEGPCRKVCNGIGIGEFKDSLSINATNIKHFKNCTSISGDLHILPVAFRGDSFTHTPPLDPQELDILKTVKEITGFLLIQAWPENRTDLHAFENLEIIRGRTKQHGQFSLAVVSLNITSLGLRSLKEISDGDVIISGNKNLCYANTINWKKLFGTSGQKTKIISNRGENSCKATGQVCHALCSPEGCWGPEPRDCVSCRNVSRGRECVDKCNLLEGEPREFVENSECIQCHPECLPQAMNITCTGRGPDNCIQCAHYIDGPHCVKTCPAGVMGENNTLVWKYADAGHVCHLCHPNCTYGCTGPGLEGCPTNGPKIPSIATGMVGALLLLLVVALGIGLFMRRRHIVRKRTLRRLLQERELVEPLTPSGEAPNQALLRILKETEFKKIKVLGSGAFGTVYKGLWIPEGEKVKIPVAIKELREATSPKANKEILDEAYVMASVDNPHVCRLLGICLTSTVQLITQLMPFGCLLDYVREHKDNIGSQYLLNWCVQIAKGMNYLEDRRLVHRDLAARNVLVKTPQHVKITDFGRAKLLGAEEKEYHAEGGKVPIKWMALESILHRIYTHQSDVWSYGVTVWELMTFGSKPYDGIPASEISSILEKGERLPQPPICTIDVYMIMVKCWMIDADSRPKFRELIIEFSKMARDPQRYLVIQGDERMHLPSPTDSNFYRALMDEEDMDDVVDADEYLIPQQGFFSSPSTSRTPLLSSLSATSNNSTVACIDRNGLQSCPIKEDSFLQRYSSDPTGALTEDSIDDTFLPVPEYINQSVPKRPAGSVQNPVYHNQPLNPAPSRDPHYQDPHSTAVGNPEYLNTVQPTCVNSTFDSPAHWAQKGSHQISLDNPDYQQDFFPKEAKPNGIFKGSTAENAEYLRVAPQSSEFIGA
Sequence of Epidermal growth factor receptor (Homo sapiens), P00533 [L861Q] (P00533 whole entry L861Q): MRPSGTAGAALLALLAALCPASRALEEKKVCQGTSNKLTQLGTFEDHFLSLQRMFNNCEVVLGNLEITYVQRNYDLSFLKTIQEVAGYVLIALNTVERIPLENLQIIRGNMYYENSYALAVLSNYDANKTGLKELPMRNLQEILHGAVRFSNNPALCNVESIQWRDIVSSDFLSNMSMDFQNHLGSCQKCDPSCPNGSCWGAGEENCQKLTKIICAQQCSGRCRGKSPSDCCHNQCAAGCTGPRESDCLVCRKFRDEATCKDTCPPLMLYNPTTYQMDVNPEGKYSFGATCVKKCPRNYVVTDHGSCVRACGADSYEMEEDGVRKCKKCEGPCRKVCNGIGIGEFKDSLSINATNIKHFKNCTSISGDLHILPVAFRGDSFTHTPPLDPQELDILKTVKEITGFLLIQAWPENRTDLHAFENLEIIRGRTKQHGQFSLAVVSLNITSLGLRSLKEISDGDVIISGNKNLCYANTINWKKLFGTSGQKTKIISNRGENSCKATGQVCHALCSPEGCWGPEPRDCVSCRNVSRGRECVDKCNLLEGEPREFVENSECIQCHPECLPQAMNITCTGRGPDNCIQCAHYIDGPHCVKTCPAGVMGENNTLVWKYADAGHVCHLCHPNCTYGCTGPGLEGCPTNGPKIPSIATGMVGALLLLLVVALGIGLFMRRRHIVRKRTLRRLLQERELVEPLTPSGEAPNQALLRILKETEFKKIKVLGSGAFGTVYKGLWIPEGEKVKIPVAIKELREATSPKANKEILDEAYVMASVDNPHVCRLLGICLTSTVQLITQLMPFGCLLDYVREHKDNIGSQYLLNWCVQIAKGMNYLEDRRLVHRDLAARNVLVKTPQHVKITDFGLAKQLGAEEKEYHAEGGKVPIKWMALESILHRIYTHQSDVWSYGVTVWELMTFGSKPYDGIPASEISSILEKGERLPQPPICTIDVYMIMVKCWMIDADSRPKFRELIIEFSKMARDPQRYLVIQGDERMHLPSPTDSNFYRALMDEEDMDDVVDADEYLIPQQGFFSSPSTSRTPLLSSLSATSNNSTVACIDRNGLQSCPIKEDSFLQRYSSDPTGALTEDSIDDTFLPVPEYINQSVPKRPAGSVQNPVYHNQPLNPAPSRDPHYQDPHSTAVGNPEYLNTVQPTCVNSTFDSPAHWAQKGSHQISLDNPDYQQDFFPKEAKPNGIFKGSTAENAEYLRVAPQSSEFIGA
Sequence of Tyrosine-protein kinase BTK (Homo sapiens) (Q06187 whole entry): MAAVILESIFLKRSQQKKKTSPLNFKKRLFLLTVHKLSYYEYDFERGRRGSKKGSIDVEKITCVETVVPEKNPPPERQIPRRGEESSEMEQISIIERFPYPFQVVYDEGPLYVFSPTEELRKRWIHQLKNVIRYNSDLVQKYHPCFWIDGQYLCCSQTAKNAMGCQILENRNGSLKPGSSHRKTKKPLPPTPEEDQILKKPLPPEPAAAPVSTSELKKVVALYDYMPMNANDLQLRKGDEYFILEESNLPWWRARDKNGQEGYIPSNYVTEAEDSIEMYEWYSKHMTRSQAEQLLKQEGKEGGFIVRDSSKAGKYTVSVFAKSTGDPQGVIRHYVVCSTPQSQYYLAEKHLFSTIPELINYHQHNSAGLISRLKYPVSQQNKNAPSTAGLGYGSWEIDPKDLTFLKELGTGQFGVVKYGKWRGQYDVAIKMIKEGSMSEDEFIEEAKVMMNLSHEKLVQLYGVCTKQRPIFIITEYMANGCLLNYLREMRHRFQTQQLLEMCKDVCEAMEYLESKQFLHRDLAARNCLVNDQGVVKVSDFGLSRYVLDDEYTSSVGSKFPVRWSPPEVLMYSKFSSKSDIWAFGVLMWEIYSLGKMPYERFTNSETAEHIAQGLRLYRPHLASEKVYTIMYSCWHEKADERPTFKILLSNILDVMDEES
Sequence of Protein-tyrosine kinase 6 (Homo sapiens) (Q13882 whole entry, looked up): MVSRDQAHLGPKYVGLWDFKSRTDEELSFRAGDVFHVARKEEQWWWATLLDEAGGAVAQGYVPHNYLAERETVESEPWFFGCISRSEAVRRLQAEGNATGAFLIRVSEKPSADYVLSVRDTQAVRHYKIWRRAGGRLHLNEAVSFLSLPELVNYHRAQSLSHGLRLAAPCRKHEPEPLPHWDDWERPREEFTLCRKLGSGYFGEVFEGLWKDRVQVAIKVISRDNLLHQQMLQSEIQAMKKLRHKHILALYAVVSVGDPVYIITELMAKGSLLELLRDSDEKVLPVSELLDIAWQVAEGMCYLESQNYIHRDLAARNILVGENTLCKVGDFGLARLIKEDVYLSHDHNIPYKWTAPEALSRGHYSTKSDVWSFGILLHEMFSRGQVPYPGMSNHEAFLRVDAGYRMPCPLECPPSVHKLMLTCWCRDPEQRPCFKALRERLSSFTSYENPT
Sequence of Tyrosine-protein kinase CSK (Homo sapiens) (P41240 2-450 limits assumed): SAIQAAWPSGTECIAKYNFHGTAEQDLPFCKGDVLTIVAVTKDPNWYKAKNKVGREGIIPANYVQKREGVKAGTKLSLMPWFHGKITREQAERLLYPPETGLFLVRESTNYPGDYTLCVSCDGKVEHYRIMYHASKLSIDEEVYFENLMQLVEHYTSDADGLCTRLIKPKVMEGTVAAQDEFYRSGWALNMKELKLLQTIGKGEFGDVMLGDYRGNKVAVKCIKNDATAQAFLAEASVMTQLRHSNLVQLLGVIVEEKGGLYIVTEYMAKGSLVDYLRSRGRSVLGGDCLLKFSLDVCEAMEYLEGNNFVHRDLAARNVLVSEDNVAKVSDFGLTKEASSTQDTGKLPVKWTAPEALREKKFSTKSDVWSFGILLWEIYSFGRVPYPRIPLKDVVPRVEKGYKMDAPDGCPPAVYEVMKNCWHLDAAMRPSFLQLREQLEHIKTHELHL

For the compound `O=C(Nc1ccc(Oc2ccc3[nH]c(NC(=O)c4ccco4)nc3c2)cc1)Nc1cc(C(F)(F)F)ccc1F`, the inhibition in test [1] was 60.5%; in [2], -3.12%; in test [3], 1.7%; in test [4], -2.09%; in test [5], 1.74%; in [6], 1.76%. Besides, the inhibition was 3.78% in test [7]; -3.7% in [8]; -3.03% in test [9]; 2.94% in test [10]; 35.3% in test [11]; 60.3% in test [12]. For the same compound, the inhibition in [13] is 80.2%; in [14] it was -1.7%; in test [15], -1.45%; in test [16] it was 0.69%; in test [17], 0.69%; in test [18], 0.16%. The inhibition in test [19] is -2.44%; in [20], 0.07%.
`CC(C)c1ccc2c(c1)NC(=O)/C2=N/Nc1ccc(S(N)(=O)=O)cc1`: the inhibition in test [1] came to 0.13%; in test [2], 1.27%; in test [3] it was 14%; in [4] it was 0.14%; in test [5], 6.03%; in test [6], 0.98%. Moreover, the inhibition in test [7] is 1.26%; in test [8], -0.25%; in test [9], 0.07%; in test [10] it was -1.01%; in test [11], 0.99%; in [12], 0.55%. Moreover, the inhibition in test [13] was 0.19%; in test [14] it was 1.14%; in test [15], 2.18%; in test [16], -0.18%; in test [17] it was -0.39%; in test [18], -0.48%. In addition, the inhibition in test [19] was -2.09%; in [20] it was -1.03%.
Take `N#Cc1cccc(Nc2nccc(-c3cnn4ncccc34)n2)c1`: the inhibition worked out at 33.8% in [1]; 5.38% in [2]; 26.5% in test [3]; 4.87% in test [4]; 39.7% in test [5]; 5.32% in [6]. The inhibition in test [7] came out at 23.5%; in test [8], 2.23%; in [9], 5.13%; in [10], 5.02%; in test [11], 13.4%; in [12] it was 2.63%. Further, the inhibition in [13] amounted to 7.43%; in test [14] it was 1.1%; in test [15], 6.11%; in test [16], 4.18%; in test [17] it was 18.2%; in test [18], 4.53%. In addition, the inhibition in [19] turned out to be 7.78%; in [20], 2.36%.
`N#Cc1c(NC(=O)c2ccccc2F)sc2c1CCCC2`: the inhibition in test [1] is 2.38%; in test [2], -0.71%; in test [3] it was 0.42%; in test [4], -1.17%; in [5] it was -1.62%; in test [6], 0.56%. Also, the inhibition is -1.93% in [7]; 0.32% in [8]; -0.23% in test [9]; -1.65% in test [10]; -5.02% in [11]; -1.61% in [12]. The inhibition in [13] was -1.14%; in [14], 2.1%; in [15] it was 4%; in test [16], 1.21%; in [17] it was 3.66%; in [18], -0.67%. The inhibition in [19] is -1.19%; in test [20], -2.41%.
For `COC(=O)Nc1nc2cc(Oc3ccc(NC(=O)Nc4cccc(Br)c4)cc3)ccc2[nH]1`, the inhibition in test [1] came to 9.52%; in test [2] it was 3.1%; in test [3] it was 2.8%; in test [4], 2.76%; in test [5] it was 1.32%; in [6], 3.81%. The inhibition in test [7] amounted to 4.63%; in test [8], 1.15%; in [9], 0.55%; in test [10], 7.57%; in test [11] it was 3.27%; in test [12], 98.2%. The inhibition in test [13] came to 93.7%; in test [14], 1.74%; in test [15], 3.19%; in test [16] it was 5.58%; in test [17] it was 5.33%; in test [18] it was 3.01%. Besides, the inhibition was 4.1% in test [19] and 2.15% in [20].
As to `Oc1cccc(-c2nc(-c3ccccc3)[nH]c2-c2ccncc2)c1`, the inhibition was -0.19% in test [1]; 2.99% in test [2]; 8.82% in test [3]; 7.29% in [4]; 8.97% in [5]; 13% in [6]. Further, the inhibition worked out at 55.4% in [7]; 2.03% in test [8]; 2.36% in [9]; 6.74% in [10]; 16.5% in [11]; 2.82% in [12]. Further, the inhibition in test [13] came to 10.9%; in test [14] it was 2.76%; in test [15] it was 4.4%; in test [16], 6.31%; in test [17], 19.7%; in [18] it was 4.74%. In addition, the inhibition in test [19] was 8.26%; in test [20], 1.84%.
Consider `NS(=O)(=O)c1ccc(NC=C2C(=O)Nc3ccc4ncsc4c32)cc1`, for which the inhibition in test [1] came to 42.4%; in [2] it was 8.34%; in test [3], 58.3%; in test [4], 6.93%; in [5], 13.8%; in test [6], 3.25%. The inhibition was determined as 8.92% in test [7]; 0.4% in [8]; 3.74% in test [9]; 2.77% in [10]; 3.77% in [11]; 1.65% in test [12]. The inhibition in test [13] amounted to 6.94%; in test [14] it was 0.01%; in [15], 0.9%; in [16] it was 3.08%; in test [17], 5.45%; in test [18], 2.21%. The results for the inhibition in [19] and in test [20] were 0.54% and 2.24%, respectively.
